How the values were obtained:
ETS1 [1] = target: T1, ETS1 (UniProt P14921); experiment: ETS1 binding intensity (PBM fluorescence), ETS1 alone (arbitrary fluorescence units); higher = stronger binding; details: ETS1 concentration 1 nM; RUNX1 concentration 0 nM
T1 sequence: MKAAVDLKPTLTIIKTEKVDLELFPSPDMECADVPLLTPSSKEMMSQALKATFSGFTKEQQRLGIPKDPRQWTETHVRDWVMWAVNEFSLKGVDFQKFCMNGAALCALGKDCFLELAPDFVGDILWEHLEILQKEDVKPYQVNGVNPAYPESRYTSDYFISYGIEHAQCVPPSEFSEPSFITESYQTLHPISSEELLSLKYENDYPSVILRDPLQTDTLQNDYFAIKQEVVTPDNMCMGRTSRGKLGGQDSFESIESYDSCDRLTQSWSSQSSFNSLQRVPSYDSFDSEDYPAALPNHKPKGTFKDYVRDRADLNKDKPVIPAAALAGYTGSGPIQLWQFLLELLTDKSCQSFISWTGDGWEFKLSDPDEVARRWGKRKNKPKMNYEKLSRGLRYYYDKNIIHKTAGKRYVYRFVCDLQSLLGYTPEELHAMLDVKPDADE

RUNX1 [2] = target: RUNX1 (UniProt Q01196); experiment: RUNX1 binding intensity (PBM fluorescence), RUNX1 alone (arbitrary fluorescence units); higher = stronger binding; details: RUNX1 concentration 2 nM; ETS1 concentration 0 nM
Protocol: (§1)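 Cooperative gcPBM on 36-bp genomic probes with neighbouring ETS1 and RUNX1 sites. Recombinant human RUNX1 (2 nM) was incubated alone or with ETS1 (25 nM) and detected with anti-RUNX1 antibody plus Alexa488 secondary. Values are medians over 4 replicate spots; the RUNX1+ETS1 data were normalised to the RUNX1-only data. The probes sit in constant array flanks that are not printed.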

ETS1 [3] = target: T1, ETS1; experiment: ETS1 binding intensity (PBM fluorescence) in presence of RUNX1, normalised to ETS1-only experiment (arbitrary fluorescence units); higher = stronger binding; details: ETS1 concentration 1 nM; RUNX1 concentration 25 nM
RUNX1 [4] = target: RUNX1 (UniProt Q01196); experiment: RUNX1 binding intensity (PBM fluorescence) in presence of ETS1, normalised to RUNX1-only experiment (arbitrary fluorescence units); higher = stronger binding; details: RUNX1 concentration 2 nM; ETS1 concentration 25 nM
Protocol: as §1
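Throughout, for RUNX1 binding intensity (PBM fluorescence) in presence of ETS1, normalised to RUNX1-only experiment: Full-length recombinant human ETS1 or RUNX1 bound to double-stranded 36-bp genomic probes on microarrays, detected by protein-specific primary antibody and Alexa488 secondary, spot fluorescence as median of four replicate spots.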
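Throughout, for RUNX1 binding intensity (PBM fluorescence), RUNX1 alone: Full-length recombinant human RUNX1 bound to double-stranded 36-bp genomic probes on a high-density microarray, scored as Alexa488 fluorescence per spot via anti-RUNX1 antibody, median of four replicate spots.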

Sequence of RUNX1 (Q01196 whole entry): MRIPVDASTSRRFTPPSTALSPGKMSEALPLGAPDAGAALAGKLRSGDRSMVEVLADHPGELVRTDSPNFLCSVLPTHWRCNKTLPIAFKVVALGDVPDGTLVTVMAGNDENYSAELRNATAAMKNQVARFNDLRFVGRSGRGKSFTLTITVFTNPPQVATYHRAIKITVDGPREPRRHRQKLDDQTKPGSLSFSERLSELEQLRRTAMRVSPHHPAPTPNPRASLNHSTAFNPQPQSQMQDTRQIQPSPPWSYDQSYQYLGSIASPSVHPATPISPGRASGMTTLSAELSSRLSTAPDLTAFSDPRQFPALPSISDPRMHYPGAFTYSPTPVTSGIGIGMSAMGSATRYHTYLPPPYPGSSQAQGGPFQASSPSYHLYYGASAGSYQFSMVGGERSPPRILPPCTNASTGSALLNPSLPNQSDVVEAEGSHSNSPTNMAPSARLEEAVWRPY

Row | Sequence | ETS1 binding intensity (ETS1 [1]) | RUNX1 binding intensity (RUNX1 [2]) | ETS1 binding intensity (ETS1 [3]) | RUNX1 binding intensity (RUNX1 [4])
1 | TGCTTAGCAGGAAGTTAGTCTGCCTGTGGTAGCTCC | 2770 | 734 | 3470 | 1020
2 | ATATATCACCCCTTCCTTGCAAAACCACAAGACCAA | 508 | 6030 | 1490 | 8230
3 | TACCCAGAAAGGAAGTGGAACCTGCGGTGAGGCCCC | 1130 | 875 | 5650 | 1950
4 | GACACCCCACACCGGAAACCTCAGACAGTCCTCAGC | 4120 | 1170 | 4680 | 2900
5 | GAAATGAAGGCCGGATGTCAGTAACCACAAACGAGC | 7620 | 1040 | 47500 | 11000
6 | GTGGGGCGGGCTTCCGGCGCTCCCACCGCGAGCCGA | 921 | 790 | 1050 | 1500
7 | GCAAGGCAACAGGAAATTGTGGGGAAATTTTAAAAA | 3930 | 770 | 6190 | 1070
8 | GGGCGGAAGTGCGTCACTATGTCCGACCCGCAGTGC | 1630 | 706 | 2050 | 1010
9 | TTTTTAAGGTCAGGATGTGGGCACATCTAAGGGGCA | 1330 | 816 | 1730 | 1370
10 | GCCGCGCGGAAGCCTCCGCCCTGTGGTTTTGGAGCC | 368 | 1030 | 993 | 1530
11 | TGGGCTTTGCAGGAAGCTGTGGTTCACCTACAGCCT | 1160 | 692 | 2110 | 866
12 | CAAACAGGTTCCGGCCGGACTACAGCGCCCACAATG | 432 | 712 | 460 | 1080
13 | GTGGGGAGAGGCAGGAAACCGCTGCCGCCGACGGGG | 3550 | 807 | 4730 | 1030
14 | CTTCAGCCGCCACTTCCCCGCCCCCGCAGCCCGACA | 936 | 1290 | 925 | 1290
15 | TTTGTAAGAGGAGGAAGTGGTTTGTAAGAGGAGAAA | 2180 | 835 | 3260 | 1270
16 | TGCAATTGGCAGACAGGAAACCGCGGCGTTTTCTGG | 5340 | 764 | 13500 | 1440
17 | TGGGGAGGCAGGAAACGGGCCTTGTGGTTGGGGGGT | 4210 | 770 | 16900 | 1020
18 | GTGGCCTCTTCAACAGGAAACCACAATATTTTTGTT | 4610 | 1410 | 10500 | 2710
19 | CCTGTACGGAAGCTACTCTGGTTTCATGTGGTTTCA | 441 | 904 | 654 | 1030
20 | GACCTGGGTTTCCTGTCTGTACATCGCGGTTCCTAC | 936 | 856 | 1260 | 1830

Row | Sequence | ETS1 binding intensity (ETS1 [1]) | RUNX1 binding intensity (RUNX1 [2]) | ETS1 binding intensity (ETS1 [3]) | RUNX1 binding intensity (RUNX1 [4])
21 | AGCTGTTTGGTCACAGGATGTGGTTATTAGAATAGG | 4800 | 894 | 27900 | 4040
22 | AGCTTCCTGTTTGGCCTTGCTGATGTCACCGCATTA | 729 | 932 | 1090 | 2360
23 | TTTGTGCCCCAACTTCCTCTGTGGCTTTTGGGTGGG | 650 | 898 | 969 | 1480
24 | GGAACAGGAAGCGGCAGAAATAGCAGCCACCGCGGC | 960 | 819 | 1540 | 1310
25 | TCATTTCCTCTGGTGTTATTGTGTTGTGGTTTTAAG | 417 | 1580 | 1560 | 3040
26 | TCACATCCTGTAATGGTTTGCGCATACCACAGTTCT | 455 | 825 | 684 | 1740
27 | AGCTCAATTTCCTGGCGTGTAACATGGCCACAAGGG | 827 | 830 | 595 | 1390
28 | CAGCTCCGACTTCCGGGTGCGGTACGGCGAAGCAGA | 1320 | 756 | 1610 | 2140
29 | GTTTAACAGGAAACCCTGCAGACCACAGGTTCTGTC | 1220 | 807 | 3630 | 1680
30 | ACAAGAGGAAGTGAGTCTACCCATGATGCGGTCACA | 707 | 891 | 4460 | 1440
31 | GTGACGGATATCCACCGGGCCCTGTGGTTTCCAACA | 394 | 822 | 1200 | 986
32 | GCCCAGTTCTCGCATCCGGTCTGCGGCGCGCTCGGG | 4380 | 828 | 5020 | 1840
33 | CAGGCAGGATGTTGACTCAGCTGCCAAGTGGTTTTG | 1340 | 719 | 1760 | 1020
34 | CAGTGGCTAAGGATCCGGTGTTGCGGTGATACATGA | 430 | 804 | 643 | 1280
35 | GGACTTCCTGAAGCCAGATCGGTTTACCACAGTCAG | 413 | 634 | 599 | 1860
36 | GCCCAGGCAGGAAGCCAGGCGCCCACAGGTTGGCAG | 990 | 643 | 1090 | 923
37 | CAGCTCTCTCGCTTCCTGTGGTGTAAACATGAAGCA | 1570 | 964 | 1400 | 1500
38 | CTCTGCCCGCTTCCGCTGGCGGTACCTCAGAGCCGC | 919 | 904 | 920 | 4710
39 | GGCAGGAAAGAGCTGATGCATTTCAACCGCAGCCTG | 520 | 1110 | 2430 | 1040
